Hits are enriched below; roughly 4.6% of the tested compounds scored in any of these assays.
Epigenetic reg: derepresses silenced GFP reporter in murine cells | actives 0.2% (n = 280,000) | murine LDR cells, GFP reporter derepression, 30 h | AID 1865 | Potency, µM (top dose mostly 53.9 µM), for inactives: top-dose GFP activation, hits mostly activators; also: potency is read from the fitted curve at half-maximal effect; % of control where 0% means no effect; nearly all actives have a fitted effect of over 60% in size
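In this reporter-derepression format, murine cells bearing a silenced integrated CMV-GFP locus incubate with test compound (30 h, 37 C), then are washed and imaged; fluorescent objects of 20–120 um count as induced cells.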
TRHR enhancer-1: allosteric enhancers of human TRH receptor; TRHR cells, fluo-8 calcium fluorescence, EC20 TRH enhancement; enhancement, % at 2 µM; actives 0.66% (n = 360,000); AID 493056; in the data active = enhancement above about 30%; also: 0% is about no effect
Target sequence (P34981 whole entry, looked up): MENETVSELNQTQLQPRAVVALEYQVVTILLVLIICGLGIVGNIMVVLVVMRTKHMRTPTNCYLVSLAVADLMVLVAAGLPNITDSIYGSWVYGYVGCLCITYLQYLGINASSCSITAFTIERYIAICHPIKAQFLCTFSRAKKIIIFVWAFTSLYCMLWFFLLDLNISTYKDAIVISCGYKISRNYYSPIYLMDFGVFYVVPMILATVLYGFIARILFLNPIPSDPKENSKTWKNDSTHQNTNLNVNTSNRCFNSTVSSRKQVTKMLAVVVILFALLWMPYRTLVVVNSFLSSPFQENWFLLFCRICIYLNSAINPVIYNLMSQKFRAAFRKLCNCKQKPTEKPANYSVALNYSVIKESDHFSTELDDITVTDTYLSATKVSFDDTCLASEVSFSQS
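Enhancer read-out: after compound pinning and an initial kinetic agonist-mode read, an EC20 of TRH (10 nM final) was injected and fluo-8 calcium signal (Ex 480/Em 530) followed at 1 s/cycle for 100 cycles in TRHR-expressing cells.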
D1 antag: human D1 dopamine receptor antagonism | AID 504652 | actives 3.2% (n = 360,000) | HEK293 TREx D1 cells, calcium flux, dopamine EC80; hits give low values | P21728 | activity change, negative = inhibition, % at 10 µM; in the data active = activity change below about -30%; also: % is scaled to controls: 0 for no effect and ±100 for the full control effect
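Kinetic fluorescence of a calcium dye serves as the read-out. D1-expressing Hek293 Trex cells, induced overnight at 30 C, are exposed to compound for 180 s before an EC80 dopamine addition, then read 180 s further.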
D1 ag: human D1 receptor agonism. HEK293 T-REx D1 cells, calcium flux, agonist mode. P21728. activation, % at 2 µM. actives 1% (n = 360,000). AID 504660; in the data active = activation above about 30%; also: 0% is about no effect
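Inducible HEK293 T-REx D1 cells, force-coupled to calcium signalling, were plated at 4000 cells/well with tetracycline and held overnight at 30 C. After no-wash calcium dye loading, compound-evoked calcium rise over 180 s flagged agonists.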
D1 PAM: enhances dopamine response at the human D1 receptor | P21728 | potentiation, % at 10 µM | actives 0.036% (n = 360,000) | AID 504651 | HEK293 TREx D1 cells, calcium flux, dopamine EC20 potentiation; in the data active = potentiation above about 30%; also: 0% is about no effect
TRHR agonist-1: agonists of human TRH receptor. actives 0.18% (n = 360,000). P34981. TRHR cells, calcium flux fluo-8, FDSS agonist mode. activation, % at 2 µM; in the data active = activation above about 30%; also: 0% is about no effect
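Fluo-8-loaded TRHR cells; 10 s baseline, compound added, kinetic Ca2+ fluorescence read 1/s, agonist mode.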
TRHR enhancer-2: human TRH receptor allosteric enhancement confirmation; shares compounds with TRHR enhancer-1; TRH receptor cell assay, enhancer confirmation qHTS; activity change, negative = inhibition, % at 46.1 µM; 970 tested, under 10 active; AID 493076;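 also: compound effect scored on response to added TRH at EC20 of 10 nM; 0% is about no effect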
TRHR agonist-2: human TRH receptor agonism confirmation; shares compounds with TRHR enhancer-1; TRHR-expressing cells, agonist activation read-out; Potency, µM (highest dose often 46.1 µM), for inactives: at the highest dose activation, most hits filed as activators; actives 8% (n = 970); also: potency is read from the fitted curve at half-maximal effect; 0% is about no effect; nearly all actives have a fitted effect of over 75% in size
* = called active by the depositor; ? = inconclusive; / = not tested or not shown; [ ] = dose if it differs, or a comment. Unless noted, calls follow the shape of the dose curve; as a rule, active = well fitted curve in the direction sought with a large enough effect; inconclusive = small, poorly fitted or top-dose-only effect, or another doubt; inactive = no such curve, though single readings can be large; an effect the other way counts as inactive or inconclusive.

SMILES	Epigenetic reg	TRHR enhancer-1	D1 antag	D1 ag	D1 PAM	TRHR agonist-1	TRHR enhancer-2	TRHR agonist-2
COc1cc(CNC(C)C23CC4CC(CC(C4)C2)C3)ccc1OCC(=O)NC(C)(C)C (centres undefined)	/	-16.2	2.1	37.2*	0.3	43.3*	-2.1	?
Cc1cc(C)c(OCC(=O)Nc2ccc(S(=O)(=O)N3CCOCC3)cc2)c(C)c1	/	41.3*	-2.0	27.6	-2.2	1.0	-9.3	1.1%
O=C(Nc1cccnc1)c1ccccc1Oc1ccccc1	1.0%	-3.1	-21.9	-0.4	-3.0	0.0	/	/
COc1ccccc1N1CCN(C(=O)c2cc(-c3ccc4c(c3)OCO4)on2)CC1	-1.5%	0.8	-5.3	1.1	-3.9	0.4	/	/
Cc1cc(=O)cc2oc3cc(N)c(-c4c(C)cc(O)cc4O)c(C)c3nc1-2	0.8%	/	/	/	/	/	/	/
CC(=O)N1CCN(C(=O)c2cc(S(=O)(=O)Nc3ccc(S(C)(=O)=O)cc3)ccc2Cl)CC1	1.8%	1.3	10.9	1.9	-1.4	-1.0	/	/
COC(=O)N[C@@H](c1cccc(C)c1)[C@@H](C)[N+](=O)[O-]	12.5%	/	/	/	/	/	/	/
CC(C)Oc1ccc(CNC(=O)c2ccc(CS(=O)Cc3ccccc3Cl)o2)cc1 (centres undefined)	0.4%	3.3	3.6	19.8	-5.9	-2.4	/	/
CCCCCCc1cc2cc(C(=O)Nc3ccccc3)c(=O)oc2cc1O	1.5%	-10.2	-8.3	7.4	-5.8	30.1*	4.9	0.8%
CC(=O)[C@@H]1CC[C@@H]2[C@@H]3C[C@H](C)C4=CC(=O)CC[C@@]4(C)[C@H]3[C@H](O)C[C@]21C	-0.3%[16.9 µM]	/	/	/	/	/	/	/
CCCC(=O)NC(C)c1nc2ccccc2n1CC (centres undefined)	0.0%	44.8*	0.3	2.0	-8.2	0.0	-6.2	0.4%
COc1ccccc1CN(C)C(=O)CN1CCN(S(=O)(=O)c2ccc3c(c2)OCCCO3)CC1	/	55.1*	3.7	-0.2	-2.1	-1.5	-5.5	-0.4%
Cc1cc(C=C2C(=O)c3ccccc3C2=O)c(C)n1-c1ccc(C(=O)O)cc1	-1.2%	48.6*	9.0	2.2	-2.2	5.1	-9.5	?
CC1(C)CC(NCCN2CCN(C3=CC(=C(C#N)C#N)CC(C)(C)C3)CC2)=CC(=C(C#N)C#N)C1	-0.3%	2.3	2.4	0.2	-4.8	0.0	/	/
O=C(Nc1nccs1)c1ccc2c(c1)C(=O)N(Cc1cccnc1)C2=O	/	4.4	-5.2	4.9	-0.7	0.0	/	/
CCn1c(CC(=O)Nc2ccccc2)n[nH]c1=S	5.2%	52.0*	7.4	2.9	-0.3	0.0	-0.2	-0.7%
Cc1ccc(CCNS(=O)(=O)c2ccc3c(c2)C(C(C)C)C(=O)N3)cc1 (centres undefined)	1.3%	4.4	4.4	13.6	-2.2	-1.4	/	/
O=C(CN1CCCC1)N1c2ccccc2Sc2ccc(Cl)cc21	/	47.3*	4.6	2.8	0.7	2.2	-4.7	1.5%
CCCn1c(SCC(=O)N2CCCCC2)nnc1C(C)C	-0.1%	-5.3	7.1	3.6	-1.9	32.0*	-4.4	1.0%
CC(=O)Nc1cc2c(nc1C)nc(C)n2Cc1ccc(Br)cc1	0.0%	45.8*	-1.1	4.1	1.9	1.1	-2.3	-0.7%
CCCCCn1nc(-c2ccccc2)c2nc3ccccc3nc21	?	9.6	20.6	37.3*	6.9	25.9	1.8	16.4µM*
COc1ccc(C2c3c(oc4cc(C)cc(C)c4c3=O)C(=O)N2Cc2ccco2)cc1OC (centres undefined)	-1.8%	-2.6	5.5	-0.5	-1.4	0.4	/	/
CCCn1c(SCC(=O)N2CCCCC2)nnc1-c1ccco1	-1.0%	48.5*	14.8	2.2	-1.9	0.4	4.1	-0.8%
CCOc1ccc(S(=O)(=O)Nc2cccc(C(=O)NCC3CCCO3)c2)cc1 (centres undefined)	/	46.9*	-38.8*	3.2	-8.3	0.2	-8.5	0.7%
O=C(NC1CCN(Cc2ccccc2)CC1)c1ccc(-n2c(=O)c(=O)[nH]c3ccccc32)cc1	-3.1%	/	/	/	/	/	/	/
SMILES	Epigenetic reg	TRHR enhancer-1	D1 antag	D1 ag	D1 PAM	TRHR agonist-1	TRHR enhancer-2	TRHR agonist-2
CCN1CCCC(NC(=O)c2cc([N+](=O)[O-])ccc2OC)C1 (centres undefined)	-0.9%	42.4*	2.8	5.3	5.8	0.5	-2.6	-0.6%
c1ccc(-c2ccnc3ncnn23)nc1	1.1%	7.9	-3.9	1.5	2.0	0.7	/	/
CCOc1ccccc1NC(=O)N1CCN(S(=O)(=O)c2ccc3c(ccn3C)c2)CC1	-0.9%	-2.5	3.1	3.6	1.1	-0.8	/	/
CN(Cc1cnn(C)c1)Cc1nc(COc2ccccc2)no1	0.4%	46.5*	-4.2	4.3	0.8	1.0	-1.7	0.2%
CCCCOc1ccc(C(=O)NCC(=O)NCCOc2ccccc2OC)cc1	/	74.5*	8.2	1.0	-1.8	-0.4	10.7	5.2%
CCOC(=O)C1=C(C)N=c2s/c(=C\c3ccc(O)c([N+](=O)[O-])c3)c(=O)n2C1c1ccccc1OC (centres undefined)	/	3.4	-21.1	-2.6	-7.3	-0.4	/	/
C=CCN(Cc1cn(C)nc1-c1cccc(Cl)c1)C1CCS(=O)(=O)C1 (centres undefined)	-0.6%	46.2*	0.8	0.1	-2.4	0.5	-2.5	-0.4%
COc1ccc(Cl)cc1NC(=O)CCn1nc(C)cc1C	0.0%	6.4	0.0	0.6	-2.5	0.1	/	/
CC(C)=NO[C@@H](C)c1cc(-c2c(C)cc(C)cc2C)no1	1.1%[10.1 µM]	/	/	/	/	/	/	/
CCOC(=O)C1CCN(C(=O)c2cc3c(ccc4ccccc43)o2)CC1	/	42.4*	3.3	-0.8	-5.9	-0.6	-4.6	2.3%
O=C(OCC(=O)N1CCN(c2ccccc2)CC1)c1ccc2ccccc2n1	-1.4%	41.1*	-10.5	0.6	4.7	0.0	0.9	-0.7%
O=C(N/N=C/c1sc2ccccc2c1O)c1ccccc1	-0.1%	-5.6	9.7	59.8*	-0.7	38.4*	1.0	20.6µM*
Cc1ccc(S(=O)(=O)NC(C)c2ccccc2)cc1[N+](=O)[O-] (centres undefined)	/	58.0*	1.5	0.8	0.6	-0.5	1.8	-0.4%
O=C(NC1CCCC1)c1ccc2c(=O)n(Cc3ccccc3)c(SCc3cccc(F)c3)nc2c1	0.0%	1.0	-10.3	2.0	-1.6	0.9	/	/

Bioassay records (PubChem BioAssay)
